Assay results taken from PubChem BioAssay (NCI).
About 83,000 compounds went through this panel and 20% of them were active in at least one assay; those are over-represented in the sample as a whole.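 96-well plates, one dose, 48 hours. Percent growth reported; active if below 10.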 A number with no mark means an inactive call. Active and inactive are the calls of the source.

Key:
Experiment in all cases: NCI-60 one-dose screen, 48 h (100 = growth as untreated, 0 = no growth, -100 = all killed)
Conditions in all cases: 10 µM unless noted
NCI-H23 lung = tested on: NCI-H23 lung
NCI-H226 lung = tested on: NCI-H226 lung
NCI-H322M lung = tested on: NCI-H322M lung
HOP-62 NSCLC = tested on: HOP-62 NSCLC
NCI-H460 lung = tested on: NCI-H460 lung
HOP-92 NSCLC = tested on: HOP-92 NSCLC
NCI-H522 lung = tested on: NCI-H522 lung
A549/ATCC NSCLC = tested on: A549/ATCC NSCLC
786-0 renal = tested on: 786-0 renal
COLO 205 colon = tested on: COLO 205 colon

Row | SMILES | growth (NCI-H23 lung) | growth (NCI-H226 lung) | growth (NCI-H322M lung) | growth (HOP-62 NSCLC) | growth (NCI-H460 lung) | growth (HOP-92 NSCLC) | growth (NCI-H522 lung) | growth (A549/ATCC NSCLC) | growth (786-0 renal) | growth (COLO 205 colon)
1 | COc1ccc(C/C(C)=C(\c2ccc(OCCN3CCCCCC3)cc2)c2ccc(OC(=O)C3CCCCC3)cc2)cc1 | 63.5% | 78.3% | 73.5% | 74.5% | 38.1% | 19.6% | 63.4% | 65.2% | 68.9% | 10.5%
2 | CCNS(=O)(=O)c1ncnc2nc[nH]c12 | 97.1% | 120% | 111% | 105% | 104% | 98.6% | 88.5% | 119% | 104% | 112%
3 | CC(=O)CC(C)(C)c1ccc(Cl)cc1 | 95.5% | 99% | 107% | 93.3% | 108% | 80% | 95.5% | 103% | 97.8% | 116%
4 | Cn1cc(-c2ccc(-c3cn(C)c4ncccc34)[nH]2)c2cccnc21 | 70.7% | 88.8% | 86.1% | 66.5% | 97.8% | -4.05% (active) | -77.3% (active) | 84.2% | 99% | -23.6% (active)
5 | CNCCCn1c2c(c3ccc([N+](=O)[O-])cc3c1=O)C(=O)c1cc(OC)cnc1-2 | -55.4% (active) | -81.5% (active) | -5.51% (active) | -33.4% (active) | -70.4% (active) | -7.43% (active) | -29% (active) | -82% (active) | -78.5% (active) | -13.2% (active)
6 | C=C1CC[C@@H]2[C@](C)(COC(C)=O)[C@H](OC(C)=O)CC[C@@]2(C)[C@@H]1CC(NCc1ccc(F)cc1)C1=CCOC1=O (stereo not given in full) | 57.9% | 40.1% | 72.5% | 78.7% | 55.2% | 18.8% | 20.9% | 57.9% | 86.8% | 42.2%
7 | COc1ccc2nc3cc(Cl)ccc3c(N3CCN(c4nccc(Nc5ccc(Cl)cc5)n4)CC3)c2c1 | 86.4% | 99.8% | 97.5% | 88.1% | 67% | 34.8% | 51.8% | 76.4% | 42.2% | 95.7%
8 | CCN(CC)CCCNc1cccc2c(SCc3ccccc3)ccnc12 | 69.3% | 89.8% | 41.6% | 94.8% | 72% | 26.2% | 52% | 63.7% | 72.7% | 106%
9 | O=C1/C(=C/c2ccc(Cl)cc2Cl)CN(S(=O)(=O)c2ccccc2)C/C1=C\c1ccc(Cl)cc1Cl | -37.6% (active) | 58.3% | -0.804% (active) | -2.25% (active) | -24.1% (active) | -3.29% (active) | -34.1% (active) | 3.06% (active) | -81.2% (active) | -15.9% (active)
10 | Cc1[nH]n(-c2ccccc2)c2nc3nncc3c(-c3ccc(Cl)cc3)c12 | 103% | 104% | 114% | 110% | 102% | 76.2% | 105% | 84.9% | 100% | 111%
11 | CCOC(=O)N1CCN(c2nc(Nc3cc(C)[nH]n3)c3ccccc3n2)CC1 | 65.8% | 34.8% | 88.5% | 49.6% | 23.1% | 31.3% | 10.4% | 34.4% | 44% | 14%
12 | CC(=O)O[C@H]1CC[C@]2(C)[C@H]3CC[C@@H]4[C@H]5[C@H](C(C)C)CC[C@]5(C(=O)OCC(CO)(CO)N=C(N)N)CC[C@@]4(C)[C@]3(C)CC[C@H]2C1(C)C | 77.7% | 91.4% | 70.2% | 86.1% | -32.4% (active) | 32% | -69.6% (active) | 54.6% | 74.3% | -89.9% (active)
13 | COc1ccc(C/C(C)=C(\c2ccc(Cl)cc2)c2ccc(OCCN3CCCCCC3)cc2)cc1 | 78.8% | 86.1% | 86.8% | 97.4% | 70.4% | 71.2% | 73.5% | 87.9% | 86.3% | 65.2%
14 | Cl/C(=N\Nc1ccccc1)c1ccccc1 | 91.4% | 91% | 75.4% | 96% | 106% | 97.9% | 72.8% | 85.4% | 102% | 98.4%
15 | COc1cc(C2CC(=O)Nc3c2c(C)nn3-c2nc3ccccc3[nH]2)cc(OC)c1OC (stereo not given) | 99.6% | 99.1% | 103% | 104% | 100% | 89.8% | 94% | 97.7% | 110% | 116%
16 | CC(C)(C)n1cc(-c2ccnc(NCCNS(=O)(=O)c3ccccc3)c2)c(-c2cccc(O)c2)n1 | 70.3% | 60.4% | 78.1% | 82.5% | 36.7% | 77.8% | 57.7% | 47.1% | 18.5% | 6.61% (active)
17 | Cc1cc(Nc2nc(N3CCNCC3)nc3ccccc23)n[nH]1 | 96.4% | 86.5% | 91.1% | 109% | 93.4% | 80.2% | 76.4% | 80.8% | 76.1% | 90.8%
18 | O=C(CCN1CCOCC1)Nc1ccc(Cn2nnc3c2C(=O)c2nnn(Cc4ccc(NC(=O)CCN5CCOCC5)cc4)c2C3=O)cc1 | -20.9% (active) | 86.5% | 10% | 70.9% | 13.3% | -20% (active) | -28.9% (active) | 84.8% | 98.5% | -73.8% (active)
19 | CN(C)c1ccc(/C=C\C2=[N+](C)c3ccccc3C2(C)C)cc1 | 7.51% (active) | 16.3% | 23.7% | 13.6% | 4.52% (active) | -15.6% (active) | -23.7% (active) | 2.47% (active) | 18.1% | -78.8% (active)
20 | O=C1c2cccnc2C(=O)c2c1c(C(=O)OCCN1CCOCC1)c1ccccn21 | -38.4% (active) | -28.4% (active) | -55.4% (active) | -34% (active) | -31.2% (active) | 8.96% (active) | -30.2% (active) | -48.7% (active) | 2.64% (active) | -53.5% (active)
21 | O=C(Cn1cc(CN2C(=O)c3ccccc3S2(=O)=O)nn1)Nc1ccc([N+](=O)[O-])cc1Cl | 90% | 91.8% | 94.5% | 101% | 102% | 107% | 101% | 106% | 105% | 103%
22 | CCCCNC(=O)NS(=O)(=O)c1ccc(N2N=C(c3cc(C)ccc3C)CC2c2cc(OC)c(OC)c(OC)c2)cc1 (stereo not given) | -26.1% (active) | 75.2% | 66.7% | 53.8% | 57.5% | 62.4% | 53.7% | 32.6% | 47.9% | 44.7%
23 | O=C(/C=C\c1cccc([N+](=O)[O-])c1)c1ccccc1 | 81.3% | 70.3% | 96.1% | 90.8% | 87.7% | -27% (active) | -5.55% (active) | 92.9% | 13.2% | -71% (active)
24 | O=C1C(Cl)=C(Cl)C(=O)c2c1nc1n2CCCC1 | 74.3% | 109% | 52.7% | 97.1% | 39.9% | 102% | 85.2% | 98.4% | 94.7% | 5.79% (active)
25 | CCc1ccc(C(c2ccc(CC)cc2)C(Cl)(Cl)CCl)cc1 | 92.8% | 101% | 110% | 99.1% | 98.8% | 55.2% | 83% | 149% | 84% | 100%
26 | C=CCSc1nnc(-c2ccc(C(C)(C)C)cc2)n1-c1cccc(C(F)(F)F)c1 | 35.4% | 44.7% | 77.7% | 67.3% | 29.3% | 28.9% | 37.3% | 21.2% | 30.4% | 41.1%
27 | CC(=O)C1=C(O)C=C2Oc3c(C(=O)/C=C/c4ccccc4)c(O)c(C)c(O)c3[C@]2(C)C1=O | 42.4% | 53.9% | 31.5% | 37.3% | 40.9% | 15.5% | 21.6% | 15% | 30.7% | 40.4%
